According to PubChem BioAssay AID1920062 (Sanford-Burnham Center for Chemical Genomics, 2024):
About 400 (0.11%) of roughly 370,000 compounds were called active.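 How the source made its calls: active means activation at 10 µM reaching about 35% in either raw or pattern-adjusted values (limit read from the data); inactive means the rest.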 The list comes from a sample in which actives are over-represented; it also holds similar structures and randomly drawn compounds.

These molecules were tested against Atrial natriuretic peptide receptor 2 (Homo sapiens) (UniProt P20594) (assay: GC-B stimulated cGMP production enhancers – HEK293 GC-B cells, cGMP TR-FRET, EC30 CNP, primary screen (AID 1920062)). Details: at 10 µM, hits give high values, 0% at EC30 CNP, 100% saturating CNP.
Sequence of Atrial natriuretic peptide receptor 2 (Homo sapiens) (P20594 whole entry, looked up): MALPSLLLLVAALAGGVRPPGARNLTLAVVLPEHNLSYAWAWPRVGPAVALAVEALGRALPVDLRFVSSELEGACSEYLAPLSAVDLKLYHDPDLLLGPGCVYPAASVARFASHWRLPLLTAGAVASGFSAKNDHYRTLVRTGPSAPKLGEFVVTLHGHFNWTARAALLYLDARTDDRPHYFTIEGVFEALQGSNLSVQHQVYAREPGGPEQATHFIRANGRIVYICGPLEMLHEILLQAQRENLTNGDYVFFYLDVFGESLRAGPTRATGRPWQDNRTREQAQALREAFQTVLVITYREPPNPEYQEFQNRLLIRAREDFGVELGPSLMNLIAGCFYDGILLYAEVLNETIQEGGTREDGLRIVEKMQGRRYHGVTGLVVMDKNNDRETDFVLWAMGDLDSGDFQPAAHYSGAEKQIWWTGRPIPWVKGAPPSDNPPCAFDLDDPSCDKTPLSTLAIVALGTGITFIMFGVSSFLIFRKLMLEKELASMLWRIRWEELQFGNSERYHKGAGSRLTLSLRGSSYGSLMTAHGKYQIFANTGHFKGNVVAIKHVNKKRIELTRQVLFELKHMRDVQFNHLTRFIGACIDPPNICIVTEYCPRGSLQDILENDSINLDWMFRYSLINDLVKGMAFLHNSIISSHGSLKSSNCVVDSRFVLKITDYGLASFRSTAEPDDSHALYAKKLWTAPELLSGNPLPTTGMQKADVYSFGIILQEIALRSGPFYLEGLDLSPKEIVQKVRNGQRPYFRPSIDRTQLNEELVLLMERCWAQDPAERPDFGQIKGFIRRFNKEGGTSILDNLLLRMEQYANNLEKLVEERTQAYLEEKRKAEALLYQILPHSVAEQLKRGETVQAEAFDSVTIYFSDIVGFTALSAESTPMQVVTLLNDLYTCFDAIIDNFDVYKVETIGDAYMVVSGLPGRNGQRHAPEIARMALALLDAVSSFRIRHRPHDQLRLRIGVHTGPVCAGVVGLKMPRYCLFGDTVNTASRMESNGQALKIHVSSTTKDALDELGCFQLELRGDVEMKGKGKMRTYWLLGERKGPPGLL

Structure (SMILES) | activation
COc1ccccc1CCCNC(=O)C1CCC(=O)N(CCN2CCOCC2)C1 (stereo not given) | 0.93% (inactive)
Cc1ccc(SCC(=O)NNC(=O)c2ccc(S(C)(=O)=O)cc2)cc1 | 4.75% (inactive)
CCOC(=O)C1(Cc2ccccc2C)CCCN(C(=O)CN2C(=O)CSC2=O)C1 (stereo not given) | 1.31% (inactive)
Cc1ccc(CN(N=Nc2nonc2N)c2nonc2N)c(C)c1 | 42.7% (active)
Cc1ccccc1NC(=O)COC(=O)c1ccc(Sc2ncn[nH]2)c([N+](=O)[O-])c1 | -1.97% (inactive)
COC(=O)CCNC(=O)c1ccc2[nH]c(C)c(C)c2c1 | 2.4% (inactive)
O=C1CCC(=O)N(c2ccccc2)N1 | 0.63% (inactive)
COc1cccc(COC(=O)C2CCN(S(=O)(=O)c3cccs3)CC2)c1OC | 1.88% (inactive)
Nc1c(C(=O)NCc2ccccc2)sc2nc3c(cc12)C(=O)CCC3 | 41.5% (active)
C=C1C2C[C@H](O)C(C)(C)[C@@]2(O)[C@H](O)C[C@]23C[C@@](C)(O)[C@H](CC[C@H]12)[C@H]3O (stereo not given in full) | 5.08% (inactive)
O=C(NNC(=S)Nc1ccc(F)cc1)[C@H]1C[C@@H]1c1ccccc1 | 2.74% (inactive)
COc1ccc(OC)c(Cc2cnc3nc(N)nc(N)c3c2C)c1 | -1.38% (inactive)
C/C(=N\N(C)C)c1ccc(OCCOc2ccc([N+](=O)[O-])cc2)cc1 | 4.4% (inactive)
CC(Oc1ccc(F)cc1F)C(=O)/C=C/N(C)C (stereo not given) | 1.84% (inactive)
O=C(OCC(=O)N1CCCCCC1)c1cnc(Cl)c(Cl)c1 | 4.57% (inactive)
COc1ccc(C(CNC(=O)c2ccc(S(=O)(=O)Nc3ccccc3F)cc2)N(C)C)cc1 (stereo not given) | -0.81% (inactive)
COc1ccccc1C(=O)CSc1nnc(-c2ccccn2)n1-c1ccccc1 | -3.37% (inactive)
O=C(CCCN1C(=O)C2C3C=CC(C3)C2C1=O)N1CCN(c2ccccc2)CC1 (stereo not given) | 6.38% (inactive)
CS(=O)(=O)Nc1ccccc1N=C(c1ccccc1)c1ccccc1 | 4.92% (inactive)
NC(=O)C[n+]1cccc(C(N)=O)c1 | -0.67% (inactive)

Structure (SMILES) | activation
O=S1(=O)c2c(cccc2N2CCCCC2)O[C@H](COCc2ccccc2)CN1C1CC1 | 2.03% (inactive)
CCOC(=O)N1CCN(C(=O)CN(C2CCCCC2)S(C)(=O)=O)CC1 | 6.88% (inactive)
N#Cc1ccccc1S(=O)(=O)N1CCN(Cc2c(O)ccc3ccccc23)CC1 | 2.67% (inactive)
CC(=O)C1(C(=O)Nc2nccs2)CC(c2ccccc2C(F)(F)F)=NO1 (stereo not given) | 1.69% (inactive)
O=C(Nc1ccc(Br)cc1)c1cccc(NC(=O)C2C3CC4OC(=O)C2C4C3)c1 (stereo not given) | -4.37% (inactive)
COc1ccc(S(=O)(=O)N2CCN(C)CC2)c(C)c1 | -1.64% (inactive)
O=C(CCSc1ccccc1)N1CCN(c2ccccc2F)CC1 | -0.35% (inactive)
CC(=O)Nc1ccc(NC(=O)CSc2nnnn2-c2ccccc2F)cc1 | -2.78% (inactive)
O=C(Nc1nccs1)C1CCN(S(=O)(=O)c2ccc(Cl)c(C(F)(F)F)c2)CC1 | -2.77% (inactive)
N#Cc1ccc(C(=O)Nc2nc(-c3cccs3)c(C(=O)C(F)(F)F)s2)cc1 | -0.02% (inactive)
Cc1ccc(CSc2ccc(S(=O)(=O)N3CCCCC3)cn2)cc1 | -1.29% (inactive)
COC(=O)c1ccc2nc(C3CCCCC3)c(Cc3cccc(F)c3)n2c1 | 3.29% (inactive)
COC(=O)c1ccc2nc(-c3ccc(Cl)cc3)c(Cc3cccc(F)c3)n2c1 | 41.9% (active)
CCN(C(=O)COC(=O)c1c(NC(C)=O)sc(C)c1C)C1CCS(=O)(=O)C1 (stereo not given) | -6.94% (inactive)
O=C1Nc2ccccc2NC(c2ccc3c(c2)OCO3)=C1N(Cc1ccc(F)cc1)C(=O)c1ccco1 | -16.8% (inactive)
CC(C)C(NC(=O)c1c(F)cccc1F)C(=O)NNC(=O)c1ccccc1 (stereo not given) | 3.58% (inactive)
COC(=O)[C@]1(Cc2ccccc2)N[C@H](CN(C)S(=O)(=O)c2ccc(F)cc2)[C@@H]2C(=O)N(Cc3ccccc3)C(=O)[C@@H]21 | -3.49% (inactive)
Cc1cccc(C(=O)NC2CCN(CC(=O)Nc3cccc(Cl)c3)CC2)c1 | 1.44% (inactive)
CC(C)(C)c1ccc(C(=O)NCC(=O)OCN2C(=O)c3ccccc3C2=O)cc1 | -3.65% (inactive)
N#Cc1ccc(OCCN2C(=O)NC3(CCSC3)C2=O)cc1 (stereo not given) | 1.75% (inactive)
